These results are taken from PubChem BioAssay.

The target in the first experiment is Focal adhesion kinase 1 (Homo sapiens) (UniProt Q05397). The experiment in a line: small-molecule microarray binders of FAK, primary screen, biochemical, 635/667 nm fluorescence, BSA, DTT (AID 1130).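 Also: composite of spot emission at 667 nm and signal to noise over triplicate slides.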 Conditions: PTK2 binding, 635 nm fluorescence, higher = more signal.
Chain of Focal adhesion kinase 1 (Homo sapiens) (Q05397 whole entry, looked up): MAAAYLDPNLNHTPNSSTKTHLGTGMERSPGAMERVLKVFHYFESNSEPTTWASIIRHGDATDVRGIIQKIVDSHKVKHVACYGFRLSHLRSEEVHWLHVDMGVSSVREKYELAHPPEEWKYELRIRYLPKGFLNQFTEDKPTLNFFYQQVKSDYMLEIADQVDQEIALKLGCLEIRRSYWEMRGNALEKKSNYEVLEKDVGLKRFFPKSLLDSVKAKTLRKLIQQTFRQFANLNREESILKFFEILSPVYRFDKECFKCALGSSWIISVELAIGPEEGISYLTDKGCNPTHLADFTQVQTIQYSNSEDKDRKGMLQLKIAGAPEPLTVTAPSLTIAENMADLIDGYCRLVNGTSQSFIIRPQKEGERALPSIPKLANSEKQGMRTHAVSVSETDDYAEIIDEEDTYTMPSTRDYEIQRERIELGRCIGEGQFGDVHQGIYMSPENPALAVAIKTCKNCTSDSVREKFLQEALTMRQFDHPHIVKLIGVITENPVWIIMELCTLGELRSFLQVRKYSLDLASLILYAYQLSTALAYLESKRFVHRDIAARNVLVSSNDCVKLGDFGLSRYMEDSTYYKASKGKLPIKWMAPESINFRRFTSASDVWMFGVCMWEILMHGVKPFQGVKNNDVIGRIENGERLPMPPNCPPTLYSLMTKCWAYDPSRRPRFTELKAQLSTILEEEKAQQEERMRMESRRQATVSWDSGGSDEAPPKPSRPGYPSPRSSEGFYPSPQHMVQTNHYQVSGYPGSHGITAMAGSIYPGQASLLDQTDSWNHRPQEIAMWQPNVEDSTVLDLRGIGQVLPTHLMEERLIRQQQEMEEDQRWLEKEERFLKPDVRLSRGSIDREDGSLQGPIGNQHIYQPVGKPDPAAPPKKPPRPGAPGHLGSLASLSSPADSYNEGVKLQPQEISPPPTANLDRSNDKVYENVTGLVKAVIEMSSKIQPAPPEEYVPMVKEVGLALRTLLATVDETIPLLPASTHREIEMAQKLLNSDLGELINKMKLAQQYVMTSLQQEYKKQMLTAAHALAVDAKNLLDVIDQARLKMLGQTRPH
`COC(=O)[C@@H]1N=C(c2ccc(OCCCO)cc2)O[C@@H]1C` had a composite z-score of 0.517.
Still for that read-out and setting: to `C=C[C@H]1C(C(=O)OCC)=CC[C@@H](c2ccccc2)N1S(=O)(=O)c1ccc(C)cc1` belongs 0.736; to `CC(c1ccccc1)C(O)C1C=CC2C(=O)N(C)C(=O)C2N1Nc1ccccc1` (stereo not given), 0.322.
Same read-out and setting: to `NC(=O)NCC#Cc1ccc2c(c1)[C@]1(C(=O)N2)[C@H](c2ccccc2OCCO)N2[C@H](c3ccccc3)[C@H](c3ccccc3)OC(=O)[C@H]2[C@@H]1C(=O)NC[C@H](O)c1ccccc1` belongs 0.183; to `CCCCC[C@H]1OC[C@@]23C=C(Br)[C@@H](CC12)[C@@]1(CO1)C3=O` (stereo not given in full), 0.215; to `CCC#CCN(Cc1ccccc1Br)[C@H](/C=C/C1CC1)[C@@H](O)Cc1ccccc1`, -0.579.
Same read-out and setting: to `COC(=O)C(CC#Cc1ccc2c(c1)[C@]1(C(=O)N2)[C@H](c2ccc(O)cc2)N2[C@H](c3ccccc3)[C@H](c3ccccc3)OC(=O)[C@H]2[C@@H]1C(=O)NC[C@H](O)c1ccccc1)C(=O)OC` belongs 0.408.
Turning to `CCCCC(O)C1C=CC2C(=O)N(C)C(=O)C2N1N(c1ccccc1)c1ccccc1` (stereo not given), the composite z-score is 0.912.
Still for that read-out and setting: for `O=C1[C@H]2C=C(I)[C@H](C[C@@H]2OCCOCCO)[C@@]12CO2` the value was 0.0017; for `C=CC[C@]1(C(=O)N2CCCCC2)N=C(c2ccc(OCCCO)cc2)O[C@H]1c1ccccc1CN=[N+]=[N-]`, 0.293; for `COC(=O)[C@@]1(Cc2ccc(OC)cc2)[C@H]2c3cc(C(=O)N4CCCC4)n(CCO)c3C[C@H]2CN1C(=O)c1ccccc1`, 1.05.
Still for that read-out and setting: to `C=CC[C@]1(C(=O)N2CCOCC2)COC(c2ccc(OCCCO)cc2)=N1` belongs 0.555.
Still for that read-out and setting: to `CN(C)C(=O)[C@]1(CCC(=O)OC(C)(C)C)N=C(c2ccc(OCCCO)cc2)O[C@@H]1c1ccccc1CN=[N+]=[N-]` belongs 0.706.
`CO[C@H]1O[C@H](CO)[C@@H](OC(=O)Nc2ccc3c(c2)OCO3)[C@H](OC(=O)Nc2ccc3c(c2)OCO3)[C@@H]1OC(=O)Nc1ccc2c(c1)OCO2` gave a composite z-score of 0.347.
On to `C=C[C@@H](OC)[C@H](OC(=O)Nc1ccc(OC)cc1)c1ccc(O)c(F)c1`, for which the composite z-score is 0.0004.
The same measure, in the same setting: to `COC(=O)c1c(CC[C@@H](CO)NC(=O)N[C@@H](C)Cn2cc(-c3ccccn3)nn2)oc(C(C)=O)c1C(=O)OC` belongs -0.291; to `CCCC[C@@H](O)C1=C(COC)C[C@H]2C(=O)N(Cc3ccccc3)C(=O)[C@H]2[C@H]1CO`, -0.285; to `CCCN1C(=O)[C@]2(Cc3ccccc31)N=C(c1ccc(OCCCO)cc1)O[C@@H]2c1ccccc1`, 0.867.
For the compound `CCOC(=O)C[C@H]1[C@H](OC(=O)c2ccc(C(=O)c3ccccc3)cc2)[C@@H](NC(=O)C2CCCCC2)c2cc(OCCCO)ccc2N1C(=O)c1ccc2ccccc2n1`, the composite z-score is 0.0096.
Still for that read-out and setting: to `COc1cccc(C)c1NC(=O)O[C@H]1[C@H](OC(=O)Nc2ccc3c(c2)OCO3)[C@@H](OC(=O)Nc2ccc3c(c2)OCO3)[C@@H](OC)O[C@@H]1CO` belongs 1.09; to `CC(C)(C)OC(=O)COc1cccc(C(=O)CCN2CCOCC2)c1`, -0.272; to `CC(C)NC(=O)[C@@]1(C)c2ccccc2C(=O)N(Cc2ccc(OC(F)(F)F)cc2)[C@H]1c1ccc(CO)cc1`, -0.232.
The same measure, in the same setting: to `COc1cc2c(cc1O)C(c1cccs1)N(Cc1cc3c(cc1Br)OCO3)CC2` (stereo not given) belongs 0.822; to `CCCCNC(=O)c1ccc(C#CC(C)(C)C)c(OC(C)=O)c1`, 0.797.
`CCCC1(C(=O)OC)C=C2C(=C(C)C(=O)C2C)CN1` (stereo not given) yielded a composite z-score of 0.0853.
Same read-out and setting: for `O=C(C1N=C(c2ccc(OCCCO)cc2)N(c2ccccc2)O1)N1CCCCC1` (stereo not given) the value was 0.634; for `CCCCN1CC=CC23O[C@@H]4/C=C\CCC(C)OC(=O)C4[C@H]2C(=O)N(CCCO)[C@@H]3C1=O` (stereo not given in full), -0.198.
Regarding `Cc1ccc(S[C@]2(C(=O)NCC(F)(F)F)CC(=O)N(Cc3cc(C(F)(F)F)cc(C(F)(F)F)c3)[C@@H]2c2ccc(CO)cc2)cc1`, the composite z-score was -0.237.
The same measure, in the same setting: to `COC(=O)[C@@]1(Cc2ccc(F)cc2)[C@H]2c3cc(C(=O)N(C)C)n(CCc4ccc(OC)c(Br)c4)c3C[C@H]2CN1C(=O)c1ccccc1` belongs 0.178; to `O=C(NCCN1CCOCC1)[C@@H]1c2ccccc2C(=O)N(Cc2ccccc2Cl)[C@H]1c1ccc(CO)cc1`, 0.0685; to `CCCCCN1CC=CC23O[C@@H]4/C=C\CCCOC(=O)C4[C@H]2C(=O)N(C(C)CO)[C@@H]3C1=O` (stereo not given in full), -0.249.
Same read-out and setting: for `COc1ccc(CCNC(=O)[C@@H]2c3ccccc3C(=O)N(C3CCCCC3)[C@H]2c2ccc(CO)cc2)cc1` the value was 1.19; for `C=CCNC(=O)[C@H]1[C@@H]2C(=O)O[C@@H](c3ccccc3)[C@@H](c3ccccc3)N2[C@@H](c2ccccc2OCCO)[C@]12C(=O)N(C(=O)OCCOC)c1ccc(C#CC3(O)CCCCCC3)cc12`, 0.325.
Take `C#Cc1cc2ccccc2oc1=O`: the composite z-score was -0.393.
The same measure, in the same setting: to `CCCC=C(CCC)[C@@H](NS(=O)(=O)CC12CCC(CC1=O)C2(C)C)c1ccc(C(=O)OC)cc1` (stereo not given in full) belongs 0.187.

A further experiment deals with Fibrinogen (Alexa647-labelled). Description: fibrinogen binders on compound microarrays, profiling panel, artefact control for SMM control-protein annotation, biochemical, small-molecule microarray, 635/667 nm fluorescence (AID 1131).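 Also: z-score merges 667 nm fluorescence with per-spot signal-to-noise over triplicate slides.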 As to conditions: fibrinogen-A647 binding fluorescence, higher = more signal.
For the compound `COC(=O)[C@@H]1N=C(c2ccc(OCCCO)cc2)O[C@@H]1C`, the composite z-score is -0.323.
On the same count and under the same terms, to `C=C[C@H]1C(C(=O)OCC)=CC[C@@H](c2ccccc2)N1S(=O)(=O)c1ccc(C)cc1` belongs 0.964; to `CC(c1ccccc1)C(O)C1C=CC2C(=O)N(C)C(=O)C2N1Nc1ccccc1` (stereo not given), 1.02.
On the same count and under the same terms, for `NC(=O)NCC#Cc1ccc2c(c1)[C@]1(C(=O)N2)[C@H](c2ccccc2OCCO)N2[C@H](c3ccccc3)[C@H](c3ccccc3)OC(=O)[C@H]2[C@@H]1C(=O)NC[C@H](O)c1ccccc1` the value was 0.699.
In turn, `CCCCC[C@H]1OC[C@@]23C=C(Br)[C@@H](CC12)[C@@]1(CO1)C3=O` (stereo not given in full) displayed a composite z-score of -0.411.
The same measure, in the same setting: for `CCC#CCN(Cc1ccccc1Br)[C@H](/C=C/C1CC1)[C@@H](O)Cc1ccccc1` the value was -0.805; for `COC(=O)C(CC#Cc1ccc2c(c1)[C@]1(C(=O)N2)[C@H](c2ccc(O)cc2)N2[C@H](c3ccccc3)[C@H](c3ccccc3)OC(=O)[C@H]2[C@@H]1C(=O)NC[C@H](O)c1ccccc1)C(=O)OC`, 0.733; for `CCCCC(O)C1C=CC2C(=O)N(C)C(=O)C2N1N(c1ccccc1)c1ccccc1` (stereo not given), 0.824.
Still for that read-out and setting: for `O=C1[C@H]2C=C(I)[C@H](C[C@@H]2OCCOCCO)[C@@]12CO2` the value was 0.0216; for `C=CC[C@]1(C(=O)N2CCCCC2)N=C(c2ccc(OCCCO)cc2)O[C@H]1c1ccccc1CN=[N+]=[N-]`, 1.01; for `COC(=O)[C@@]1(Cc2ccc(OC)cc2)[C@H]2c3cc(C(=O)N4CCCC4)n(CCO)c3C[C@H]2CN1C(=O)c1ccccc1`, 0.875.
In turn, `C=CC[C@]1(C(=O)N2CCOCC2)COC(c2ccc(OCCCO)cc2)=N1` displayed a composite z-score of 0.837.
`CN(C)C(=O)[C@]1(CCC(=O)OC(C)(C)C)N=C(c2ccc(OCCCO)cc2)O[C@@H]1c1ccccc1CN=[N+]=[N-]` displayed a composite z-score of 0.961.
Still for that read-out and setting: to `CO[C@H]1O[C@H](CO)[C@@H](OC(=O)Nc2ccc3c(c2)OCO3)[C@H](OC(=O)Nc2ccc3c(c2)OCO3)[C@@H]1OC(=O)Nc1ccc2c(c1)OCO2` belongs 1; to `C=C[C@@H](OC)[C@H](OC(=O)Nc1ccc(OC)cc1)c1ccc(O)c(F)c1`, -0.808.
On the same count and under the same terms, to `COC(=O)c1c(CC[C@@H](CO)NC(=O)N[C@@H](C)Cn2cc(-c3ccccn3)nn2)oc(C(C)=O)c1C(=O)OC` belongs -0.676.
Still for that read-out and setting: to `CCCC[C@@H](O)C1=C(COC)C[C@H]2C(=O)N(Cc3ccccc3)C(=O)[C@H]2[C@H]1CO` belongs 0.98.
In turn, `CCCN1C(=O)[C@]2(Cc3ccccc31)N=C(c1ccc(OCCCO)cc1)O[C@@H]2c1ccccc1` showed a composite z-score of 0.971.
On the same count and under the same terms, to `CCOC(=O)C[C@H]1[C@H](OC(=O)c2ccc(C(=O)c3ccccc3)cc2)[C@@H](NC(=O)C2CCCCC2)c2cc(OCCCO)ccc2N1C(=O)c1ccc2ccccc2n1` belongs 0.102.
Same read-out and setting: for `COc1cccc(C)c1NC(=O)O[C@H]1[C@H](OC(=O)Nc2ccc3c(c2)OCO3)[C@@H](OC(=O)Nc2ccc3c(c2)OCO3)[C@@H](OC)O[C@@H]1CO` the value was 0.988.
With `CC(C)(C)OC(=O)COc1cccc(C(=O)CCN2CCOCC2)c1`, the composite z-score came to 0.226.
On the same count and under the same terms, to `CC(C)NC(=O)[C@@]1(C)c2ccccc2C(=O)N(Cc2ccc(OC(F)(F)F)cc2)[C@H]1c1ccc(CO)cc1` belongs -0.535; to `COc1cc2c(cc1O)C(c1cccs1)N(Cc1cc3c(cc1Br)OCO3)CC2` (stereo not given), 0.976; to `CCCCNC(=O)c1ccc(C#CC(C)(C)C)c(OC(C)=O)c1`, 0.587.
`CCCC1(C(=O)OC)C=C2C(=C(C)C(=O)C2C)CN1` (stereo not given) displayed a composite z-score of 0.892.
Consider `O=C(C1N=C(c2ccc(OCCCO)cc2)N(c2ccccc2)O1)N1CCCCC1` (stereo not given), for which the composite z-score was determined as 1.
On to `CCCCN1CC=CC23O[C@@H]4/C=C\CCC(C)OC(=O)C4[C@H]2C(=O)N(CCCO)[C@@H]3C1=O` (stereo not given in full), for which the composite z-score is -0.992.
Turning to `Cc1ccc(S[C@]2(C(=O)NCC(F)(F)F)CC(=O)N(Cc3cc(C(F)(F)F)cc(C(F)(F)F)c3)[C@@H]2c2ccc(CO)cc2)cc1`, the composite z-score is -1.09.
Same read-out and setting: for `COC(=O)[C@@]1(Cc2ccc(F)cc2)[C@H]2c3cc(C(=O)N(C)C)n(CCc4ccc(OC)c(Br)c4)c3C[C@H]2CN1C(=O)c1ccccc1` the value was 0.626; for `O=C(NCCN1CCOCC1)[C@@H]1c2ccccc2C(=O)N(Cc2ccccc2Cl)[C@H]1c1ccc(CO)cc1`, -0.542; for `CCCCCN1CC=CC23O[C@@H]4/C=C\CCCOC(=O)C4[C@H]2C(=O)N(C(C)CO)[C@@H]3C1=O` (stereo not given in full), 0.659.
`COc1ccc(CCNC(=O)[C@@H]2c3ccccc3C(=O)N(C3CCCCC3)[C@H]2c2ccc(CO)cc2)cc1`: the composite z-score was found to be 0.144.
As to `C=CCNC(=O)[C@H]1[C@@H]2C(=O)O[C@@H](c3ccccc3)[C@@H](c3ccccc3)N2[C@@H](c2ccccc2OCCO)[C@]12C(=O)N(C(=O)OCCOC)c1ccc(C#CC3(O)CCCCCC3)cc12`, the composite z-score amounted to 0.579.
Same read-out and setting: to `C#Cc1cc2ccccc2oc1=O` belongs -1.03.
As to `CCCC=C(CCC)[C@@H](NS(=O)(=O)CC12CCC(CC1=O)C2(C)C)c1ccc(C(=O)OC)cc1` (stereo not given in full), the composite z-score came out at 0.0749.
